These results are taken from PubChem BioAssay (Tox21).

SMILES strings stand for the structures. Results filed as inconclusive are left out. Activity calls are given as the source filed them. Unless noted, calls come from the whole dose curve; as a rule, active = well fitted curve in the direction sought with a large enough effect in the repeat runs; inconclusive = weak or mixed curves; inactive = no such curve, though single readings can be large; an effect the other way counts as inactive or inconclusive.

The target in test [1] is Peroxisome proliferator-activated receptor gamma (Homo sapiens) (UniProt P37231). The test can be described thus: qHTS assay to identify small molecule antagonists of the peroxisome proliferator-activated receptor gamma (PPARg) signaling pathway (AID 743191; calls by dose curve; note: potency is the fitted concentration of half-maximal effect; nearly all actives have a fitted effect of over 30% in size). The procedure, abridged:
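GeneBLAzer PPARg UAS-bla HEK293H cells carrying a UAS-driven beta-lactamase reporter were plated at 3000 cells/well, preincubated 5 h at 37C, then given compound for 17 h at 37C; LiveBLAzer B/G FRET substrate was read after 1 h at room temperature.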

Test [2] can be described thus: qHTS assay to identify small molecule antagonists of the peroxisome proliferator-activated receptor gamma (PPARg) signaling pathway - cell viability counter screen (AID 743194). Note: nearly all actives have a fitted effect of over 55% in size. Note: potency is the fitted concentration of half-maximal effect. The procedure, abridged: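 PPARg-UAS-bla HEK293H cells were plated, rested 5 h at 37 C, then treated with compounds plus rosiglitazone (50 nM final) for 17 h at 37 C; viability was then read by CellTiter-Glo luminescence after 30 min at room temperature.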

Test [3] is described as follows: qHTS assay for small molecule agonists of the antioxidant response element (ARE) signaling pathway - cell viability counter screen (AID 743203; calls by dose curve; note: nearly all actives have a fitted effect of over 55% in size; note: potency is the fitted concentration of half-maximal effect). The procedure, abridged: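 HepG2 cells carrying ARE-driven beta-lactamase; 2,000 cells/well; 5 hrs plating; compound pinned from DMSO; 16 hrs 37C/5% CO2; CellTiter-Glo added; 30 min RT; luminescence.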
(In qHTS, concentration-response curves come from the screen itself.)

Test [4] can be described thus: qHTS assay for small molecule activators of the heat shock response signaling pathway - cell viability counter screen (AID 743209). Note: nearly all actives have a fitted effect of over 50% in size. Note: potency is the fitted concentration of half-maximal effect. The procedure, abridged: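 Luminescence from CellTiter-Glo, added after the beta-lactamase FRET read, gave the viability signal. Cells were HSE-bla HeLa treated with DMSO-dissolved compounds for 5 h at 37 C following overnight plating.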

The nature of test [5]: qHTS assay to identify small molecule that activate the aryl hydrocarbon receptor (AhR) signaling pathway - cell viability counter screen (AID 743086). Note: nearly all actives have a fitted effect of over 45% in size. Note: potency is the fitted concentration of half-maximal effect. The procedure, abridged: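 HepG2-AhR-luc (HG2L7.5c1) cells, 4000/well, were preincubated 5 h at 37C, exposed to compound in qHTS format for 24 hr at 37C, then given CellTiter-Fluor for 30 min; viability was read as fluorescence in the reporter wells.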

Test [6] has as its target Aryl hydrocarbon receptor (Homo sapiens) (UniProt P35869). Briefly: qHTS assay to identify small molecule that activate the aryl hydrocarbon receptor (AhR) signaling pathway (AID 743085).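 For activation: HG2L7.5c1 human HepG2 liver cells with stably integrated DRE-driven firefly reporter; series mostly up to about 70 µM.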 Note: nearly all actives have a fitted effect of over 15% in size. Note: potency is the fitted concentration of half-maximal effect. The procedure, abridged:
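HepG2 cells stably carrying a 20-DRE firefly luciferase reporter (HG2L7.5c1) treated with compound for 24 hr at 37C. Luciferase read by ONE-Glo luminescence, with CellTiter-Fluor viability read first.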

Test [7] is described as follows: qHTS assay for small molecule activators of the heat shock response signaling pathway (AID 743210; active = well fitted activation curve with a large enough effect in the signal ratio in the repeat runs, with a control signal flat, not every such curve was filed as active; the % refers to the signal ratio;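 note: HeLa cells with beta-lactamase reporter driven by heat shock elements; series mostly up to about 63 µM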). The procedure, abridged:
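Reporter gene assay: HeLa cells stably bearing an HSE-bla construct, compound treatment 5 h at 37 C, LiveBLAzer substrate 2.5 h at RT, fluorescence intensity.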

The target in test [8] is Peroxisome proliferator-activated receptor gamma (Homo sapiens) (UniProt P37231). Briefly: qHTS assay to identify small molecule agonists of the peroxisome proliferator-activated receptor gamma (PPARg) signaling pathway (AID 743094; active = well fitted activation curve with a large enough effect in the signal ratio in the repeat runs, not every such curve was filed as active; the % refers to the signal ratio; note: potency is the fitted concentration of half-maximal effect). The procedure, abridged:
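Beta-lactamase FRET fluorescence was the read-out after a 1 h room-temperature substrate step, following 17 h compound treatment at 37C of HEK293H cells expressing a UAS-driven bla reporter responsive to PPARg.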

Sequence of Peroxisome proliferator-activated receptor gamma (Homo sapiens) (P37231 whole entry, looked up): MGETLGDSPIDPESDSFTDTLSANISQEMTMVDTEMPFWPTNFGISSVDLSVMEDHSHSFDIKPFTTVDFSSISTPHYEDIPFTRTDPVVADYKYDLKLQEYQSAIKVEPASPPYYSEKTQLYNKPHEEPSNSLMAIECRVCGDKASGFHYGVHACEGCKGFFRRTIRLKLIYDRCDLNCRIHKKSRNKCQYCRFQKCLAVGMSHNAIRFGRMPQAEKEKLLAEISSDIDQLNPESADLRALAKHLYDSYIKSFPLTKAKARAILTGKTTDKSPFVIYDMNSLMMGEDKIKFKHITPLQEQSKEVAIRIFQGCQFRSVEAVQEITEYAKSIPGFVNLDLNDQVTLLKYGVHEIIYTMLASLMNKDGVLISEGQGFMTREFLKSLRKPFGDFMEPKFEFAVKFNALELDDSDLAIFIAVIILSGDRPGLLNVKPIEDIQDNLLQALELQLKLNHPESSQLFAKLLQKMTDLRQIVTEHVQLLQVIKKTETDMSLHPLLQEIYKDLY
Sequence of Aryl hydrocarbon receptor (Homo sapiens) (P35869 whole entry, looked up): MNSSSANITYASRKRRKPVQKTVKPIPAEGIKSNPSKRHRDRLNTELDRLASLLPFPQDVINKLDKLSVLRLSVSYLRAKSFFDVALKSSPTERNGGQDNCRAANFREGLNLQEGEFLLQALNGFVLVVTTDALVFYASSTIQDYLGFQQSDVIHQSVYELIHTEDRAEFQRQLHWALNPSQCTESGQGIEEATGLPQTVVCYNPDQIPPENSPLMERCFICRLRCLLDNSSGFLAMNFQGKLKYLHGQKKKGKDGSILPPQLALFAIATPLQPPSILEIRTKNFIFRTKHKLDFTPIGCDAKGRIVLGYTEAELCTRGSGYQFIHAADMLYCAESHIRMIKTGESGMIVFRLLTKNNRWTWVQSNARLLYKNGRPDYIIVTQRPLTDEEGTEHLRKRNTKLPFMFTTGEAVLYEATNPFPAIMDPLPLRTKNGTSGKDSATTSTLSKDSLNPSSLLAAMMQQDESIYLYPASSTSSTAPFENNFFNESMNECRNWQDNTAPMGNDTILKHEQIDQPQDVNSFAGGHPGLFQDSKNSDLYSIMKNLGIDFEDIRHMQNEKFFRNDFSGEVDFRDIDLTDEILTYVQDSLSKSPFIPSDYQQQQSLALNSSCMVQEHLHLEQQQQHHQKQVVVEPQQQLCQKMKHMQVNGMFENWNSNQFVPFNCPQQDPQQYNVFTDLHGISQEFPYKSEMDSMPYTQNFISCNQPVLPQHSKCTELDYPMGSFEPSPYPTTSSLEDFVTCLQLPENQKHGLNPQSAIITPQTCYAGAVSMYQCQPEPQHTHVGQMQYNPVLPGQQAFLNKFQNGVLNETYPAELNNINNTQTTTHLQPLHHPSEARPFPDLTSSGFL

Take `COc1ccc(-n2nc(CCC(=O)N(C)O)cc2-c2ccc(Cl)cc2)cc1`: the Potency in test [1] is 3.76 µM (active). For the same compound, the Potency result in test [2], in test [3] and in test [4] was “inactive” each time.

With `Brc1ccccc1-c1ccccc1`, in test [5], the Potency entry is “inactive”.

With `C[n+]1c2cc(N)ccc2cc2ccc(N)cc21` (tested in a mixture with another compound), the Potency in test [6] is 9.44 µM (active); in test [4], 29.8 µM (active). Further, the Potency result in test [3] and in test [7] was “inactive” each time.

As for `O=C1NC2CCCCN2C12CCN(CCCN1c3ccccc3CCc3ccc(Cl)cc31)CC2` (stereo not drawn), the Potency in test [6] is 13.3 µM (active); in test [5] it was 23.7 µM (active); in test [2] it was 26.6 µM (active); in test [3], 29.8 µM (active); in test [4], 29.8 µM (active).

As for `CN1CCN(C2Cc3ccccc3Sc3ccc(Cl)cc32)CC1` (stereo not drawn), the Potency entry in test [6] is “inactive”. The Potency in test [1], in test [2] and in test [3] was 29.8 µM (active) in each case.

Consider `CCCCCCCC/C=C\CCCCCCCC(=O)N(C)CC(=O)O`, for which the Potency result in test [6] is “inactive”. Moreover, the figures for the Potency in test [8] and in test [4] were 6.92 µM (active) and 21.9 µM (active), respectively.

With `O=C1NCN(c2ccccc2)C12CCN(CCCC(c1ccc(F)cc1)c1ccc(F)cc1)CC2`, the Potency entry in test [5] is “inactive”. In addition, the Potency in test [3] was 29.8 µM (active).
